The values below come from PubChem BioAssay (NCATS).

The nature of assay [1]: qHTS of pediatric cancer cell lines to identify multiple opportunities for drug repurposing: Primary screen for BT-12 cells (AID 1347101). Further: nearly all actives have a fitted effect of over 25% in size. Further: potency means the concentration at half of the fitted maximal effect. The method, boiled down:
(§1)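 Cells (500-1,000/well) rested 5 h, then received compounds for 48 h; metabolically active cells were measured by CellTiter-Glo luminescence. Final concentrations spanned up to 46 µM (MIPE, 11-point) or 0.59 nM-46 µM (NPC, 8-point) in primary screens, 11-point in follow-ups.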

A short description of assay [2]: qHTS of pediatric cancer cell lines to identify multiple opportunities for drug repurposing: Primary screen for Rh18 cells (AID 1347102). Further: nearly all actives have a fitted effect of over 65% in size. Further: potency means the concentration at half of the fitted maximal effect. The gist of the method: (§2)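 Viability after 48 h compound treatment at 37C, 500-1,000 cells/well, read as ATP luminescence with CellTiter-Glo. Primary screens used 11-point (MIPE, 0.78 nM-46 µM) or 8-point (NPC, 0.59 nM-46 µM) final concentrations; follow-up screens used 11-point dilutions.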

Assay [3] can be described thus: qHTS of pediatric cancer cell lines to identify multiple opportunities for drug repurposing: Primary screen for OHS-50 cells (AID 1347103). Further: nearly all actives have a fitted effect of over 40% in size. Further: potency means the concentration at half of the fitted maximal effect. The method, boiled down: as §1
Assay [4] can be described thus: qHTS of pediatric cancer cell lines to identify multiple opportunities for drug repurposing: Primary screen for RD cells (AID 1347104). Further: nearly all actives have a fitted effect of over 55% in size. Further: potency means the concentration at half of the fitted maximal effect. The gist of the method:
(§3)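 Cells plated at 500-1,000/well in growth medium, compounds added after 5 h. MIPE tested at 11 points (from 0.78 nM), NPC at 8 points (from 0.59 nM). CellTiter-Glo luminescence after 48 h; concentration-response curves from primary screen.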

The nature of assay [5]: qHTS of pediatric cancer cell lines to identify multiple opportunities for drug repurposing: Primary screen for MG 63 (6-TG R) cells (AID 1347105). Further: nearly all actives have a fitted effect of over 50% in size. Further: potency means the concentration at half of the fitted maximal effect. The gist of the method: as §3
Assay [6] in a line: qHTS of pediatric cancer cell lines to identify multiple opportunities for drug repurposing: Primary screen for control Hh wild type fibroblast cells (AID 1347106). Further: nearly all actives have a fitted effect of over 55% in size. Further: potency means the concentration at half of the fitted maximal effect.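 On activity change, negative = cytotoxic: a drop in luminescence marks cytotoxicity and a rise apparent proliferation.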 The gist of the method:
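Cells (500-1,000/well) in growth media were settled 5 h at 37 degrees C, then given compounds for 48 h. Viability was read as CellTiter-Glo luminescence. Primary runs used MIPE at 11 points (0.78 nM-46 µM) and NPC at 8 points (0.59 nM-46 µM); follow-ups used 11 points.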

Assay [7] can be described thus: qHTS of pediatric cancer cell lines to identify multiple opportunities for drug repurposing: Primary screen for Rh30 cells (AID 1347107). Further: nearly all actives have a fitted effect of over 75% in size. Further: potency means the concentration at half of the fitted maximal effect. The method, boiled down:
as §2

Assay [8] can be described thus: qHTS of pediatric cancer cell lines to identify multiple opportunities for drug repurposing: Primary screen for Rh41 cells (AID 1347108). Further: nearly all actives have a fitted effect of over 70% in size. Further: potency means the concentration at half of the fitted maximal effect.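 On activity change, negative = cytotoxic: luminescence drop marks cytotoxic hits.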 The gist of the method:
as §3

Assay [9] can be described thus: qHTS of pediatric cancer cell lines to identify multiple opportunities for drug repurposing: Confirmatory screen for NB1643 cells (AID 1347109). Further: nearly all actives have a fitted effect of over 45% in size. Further: potency means the concentration at half of the fitted maximal effect. The method, boiled down: as §2
Assay [10] in a line: qHTS of pediatric cancer cell lines to identify multiple opportunities for drug repurposing: Confirmatory screen for A673 cells (AID 1347110). Further: nearly all actives have a fitted effect of over 65% in size. Further: potency means the concentration at half of the fitted maximal effect. The gist of the method: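 Viability was read as ATP luminescence (CellTiter-Glo) after 48 h of compound exposure at 37 C in A673 cells seeded at 500-1,000/well. Titrations reached 46 uM final, with 11 points in the confirmatory screen. Concentration-response curves were fitted directly.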

Assay [11] can be described thus: qHTS of pediatric cancer cell lines to identify multiple opportunities for drug repurposing: Confirmatory screen for SK-N-MC cells (AID 1347111).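 Further: potency means the concentration at half of the fitted maximal effect; cells exposed to compound for 48 h before the readout; nearly all actives have a fitted effect of over 70% in size.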 The gist of the method:
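SK-N-MC cells at 500-1,000 cells/well in growth media were pre-incubated 5 h, then exposed to compounds at 11-point dilutions for 48 h at 37 degrees C, 5% CO2. Viability was read as CellTiter-Glo luminescence.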

The nature of assay [12]: qHTS of pediatric cancer cell lines to identify multiple opportunities for drug repurposing: Confirmatory screen for LAN-5 cells (AID 1347113). Further: nearly all actives have a fitted effect of over 65% in size. Further: potency means the concentration at half of the fitted maximal effect. The method, boiled down: as §2
The nature of assay [13]: qHTS of pediatric cancer cell lines to identify multiple opportunities for drug repurposing: Confirmatory screen for NB-EBc1 cells (AID 1347115). Further: potency means the concentration at half of the fitted maximal effect; nearly all actives have a fitted effect of over 45% in size. The method, boiled down: as §2
Assay [14] can be described thus: qHTS of pediatric cancer cell lines to identify multiple opportunities for drug repurposing: Confirmatory screen for BT-37 cells (AID 1347117). Further: nearly all actives have a fitted effect of over 55% in size. Further: potency means the concentration at half of the fitted maximal effect. The settings on record: BT-37 pediatric cancer cells, viability; activity change, negative = cytotoxic: at 45.9 µM (top of the series). The method, boiled down: as §2
The nature of assay [15]: qHTS of pediatric cancer cell lines to identify multiple opportunities for drug repurposing: Confirmatory screen for MG 63 (6-TG R) cells (AID 1347119). Further: potency means the concentration at half of the fitted maximal effect; nearly all actives have a fitted effect of over 55% in size. The method, boiled down:
as §2

A short description of assay [16]: qHTS of pediatric cancer cell lines to identify multiple opportunities for drug repurposing: Confirmatory screen for BT-12 cells (AID 1347112). Further: nearly all actives have a fitted effect of over 55% in size. Further: potency means the concentration at half of the fitted maximal effect. The method, boiled down:
as §2

Assay [17] is described as follows: qHTS of pediatric cancer cell lines to identify multiple opportunities for drug repurposing: Confirmatory screen for DAOY cells (AID 1347114). Further: nearly all actives have a fitted effect of over 65% in size. Further: potency means the concentration at half of the fitted maximal effect. The method, boiled down: (§4)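 Viability measured as metabolically active cells via CellTiter-Glo luminescence following 48 hours of compound exposure, 11-point dilutions in confirmatory testing. 500-1,000 cells/well plated 5 hours before dosing; controls were DMSO and 2.3 µM bortezomib.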

Assay [18] in a line: qHTS of pediatric cancer cell lines to identify multiple opportunities for drug repurposing: Confirmatory screen for TC32 cells (AID 1347118). The method, boiled down: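 TC32 cells, 500-1,000/well in growth medium, compound-treated 48 h at 37 °C; viability from CellTiter-Glo luminescence. Primary screen: MIPE 11-point (0.78 nM–46 µM final), NPC 8-point (0.59 nM–46 µM final); confirmatory at 11-point dilutions.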

Assay [19] can be described thus: qHTS of pediatric cancer cell lines to identify multiple opportunities for drug repurposing: Confirmatory screen for SJ-GBM2 cells (AID 1347116). Further: nearly all actives have a fitted effect of over 60% in size. Further: potency means the concentration at half of the fitted maximal effect. The gist of the method: as §4
The nature of assay [20]: qHTS of pediatric cancer cell lines to identify multiple opportunities for drug repurposing: Confirmatory screen for control Hh wild type fibroblast cells (AID 1347121). Further: nearly all actives have a fitted effect of over 70% in size. The method, boiled down:
as §2

Results filed as inconclusive are left out. Activity calls are given as the source filed them. The call rests on the fitted dose curve; in most records, active means well fitted curve in the direction sought with a large enough effect; inconclusive means small, poorly fitted or top-dose-only effect, or another doubt; inactive means no such curve, though single readings can be large; an effect the other way counts as inactive or inconclusive.

On to `COc1ccc(Nc2nccc(NCCO)n2)cc1`, for which the Potency result in [1], in assay [2], in assay [3], in assay [4], in assay [5] and in assay [6] was “inactive” in each case. The Potency entry in assay [7] and in assay [8] was “inactive” in each case.
For `C=CC1=C(C(=O)O)N2C(=O)[C@@H](NC(=O)C(=NO)c3csc(N)n3)[C@H]2SC1`, the Potency result in assay [1], in assay [2], in [3], in assay [4], in assay [5] and in assay [7] was “inactive” in each case. In assay [8], the Potency entry was “inactive”.
For the molecule `C=C1CCC2[C@](C)(CO)C(O)CC[C@]2(C)C1CC=C1C(=O)OCC1O` (some centres undefined), the Potency result in [1], in assay [2], in assay [3], in assay [4], in [5] and in [7] was “inactive” each time. Moreover, in assay [8], the Potency entry is “inactive”.
As for `Cc1cnc(Nc2ccc(CN3CCOCC3)cc2)nc1Nc1cccc(S(=O)(=O)NC(C)(C)C)c1`, the Potency was 9.68 µM (active) in [1]; 3.72 µM (active) in assay [2]; 2.17 µM (active) in assay [3]; 6.62 µM (active) in assay [4]; 3.72 µM (active) in [5]; 11.8 µM (active) in assay [6]. In addition, the Potency was 6.62 µM (active) in assay [7]; 3.32 µM (active) in assay [8]; 5.85 µM (active) in assay [9]; 13.1 µM (active) in [10]; 5.22 µM (active) in assay [11]; 14.7 µM (active) in assay [12]. Also, the values for the Potency in assay [13], in assay [14] and in assay [15] were 10.4 µM (active), 4.65 µM (active) and 4.14 µM (active), respectively.
Take `CN(C)c1ccc(C(=O)NCCCCCCC(=O)NO)cc1`: the Potency is 1.53 µM (active) in assay [1]; 0.0935 µM (active) in assay [2]; 0.344 µM (active) in assay [3]; 2.09 µM (active) in assay [4]; 2.35 µM (active) in [5]; 3.72 µM (active) in [6]. Besides, the Potency was 2.35 µM (active) in assay [7]; 0.935 µM (active) in assay [8]; 1.17 µM (active) in assay [9]; 1.85 µM (active) in [10]; 1.04 µM (active) in assay [11]; 13.1 µM (active) in assay [16]. In addition, the Potency in assay [12] was 1.85 µM (active); in assay [17] it was 3.29 µM (active); in assay [14], 1.65 µM (active); in assay [18] it was 1.65 µM (active); in [15], 1.47 µM (active).
On to `CC(=O)OCC(=O)[C@@]12N=C(C)O[C@H]1C[C@H]1[C@@H]3CCC4=CC(=O)C=C[C@]4(C)[C@@H]3[C@@H](O)C[C@@]12C`, for which the Potency result in assay [1], in assay [2], in assay [3], in [4], in assay [5] and in assay [6] was “inactive” throughout. The Potency entry in assay [7] and in assay [8] was “inactive” in each case.
`NC(=O)c1ncn([C@@H]2O[C@H](CO)[C@@H](O)[C@@H]2O)c1O`: the Potency entry in assay [1], in assay [2], in assay [3], in assay [4], in assay [5] and in assay [7] was “inactive” each time. The Potency entry in [8] is “inactive”.
Take `C[C@H]1[C@@H](OC(=O)CCC(=O)O)O[C@@H]2O[C@@]3(C)CC[C@@H]4[C@H](C)CC[C@@H]1[C@@]24OO3`: the Potency was 1.22 µM (active) in assay [1]; 14.8 µM (active) in [2]; 1.09 µM (active) in assay [3]; 1.66 µM (active) in assay [4]; 18.7 µM (active) in assay [5]; 2.35 µM (active) in [8]. For the same molecule, the Potency was 14.7 µM (active) in [9]; 2.33 µM (active) in assay [10]; 3.29 µM (active) in assay [11]; 16.5 µM (active) in assay [12]; 23.3 µM (active) in [17]; 5.22 µM (active) in assay [13]. For the same molecule, the Potency in assay [19] was 1.17 µM (active); in assay [14] it was 3.69 µM (active); in [18] it was 9.27 µM (active); in [15], 20.8 µM (active). Further, the Potency result in [6] and in [20] was “inactive” each time.
In the case of `CN[C@H]1[C@@H](O)[C@@H]2O[C@@H]3O[C@H](C)CC(=O)[C@]3(O)O[C@@H]2[C@@H](NC)[C@H]1O`, the Potency in assay [1] was 1.09 µM (active); in assay [2] it was 1.18 µM (active); in assay [3], 0.432 µM (active); in assay [4], 0.59 µM (active); in [5], 9.35 µM (active); in assay [6] it was 3.72 µM (active). Moreover, the Potency was 0.296 µM (active) in [7] and 1.18 µM (active) in [8]. Moreover, the Potency entry in assay [9], in [10], in assay [16], in assay [12], in assay [17] and in assay [19] was “inactive” throughout. Besides, the Potency result in [14] and in assay [20] was “inactive” each time.
For `Nc1ccn(C[C@@H](CO)OCP(=O)(O)O)c(=O)n1`, the Potency result in assay [1], in assay [2], in assay [3], in [4], in assay [5] and in [6] was “inactive” in each case. For the same molecule, in assay [8], the Potency result is “inactive”.
Regarding `O=C(O)[C@H](CC(=O)N1C[C@@H]2CCCC[C@H]2C1)Cc1ccccc1`, the Potency entry in assay [1], in [2], in assay [3], in assay [4], in [5] and in assay [6] was “inactive” each time. The Potency result in [7] and in [8] was “inactive” in each case.
As to `Cc1cn([C@@H]2O[C@H](CO)[C@@H](O)[C@H]2F)c(=O)[nH]c1=O`, the Potency result in assay [1], in [2], in assay [3], in [4], in [5] and in [6] was “inactive” in each case. Besides, the Potency entry in assay [7] and in assay [8] was “inactive” each time.
Regarding `COC(=O)[C@@H]1CC2=CC(=O)CC[C@]2(C)[C@@]23O[C@@H]2C[C@@]2(C)[C@H](CC[C@@]24CCC(=O)O4)[C@@H]13`, the Potency entry in assay [1], in assay [2], in assay [3], in assay [4], in assay [5] and in assay [6] was “inactive” in each case. Moreover, the Potency entry in assay [7] and in [8] was “inactive” throughout.
As for `C=C1C[C@@]2(O)O[C@@]3(C[C@H]2C(C)C)[C@H](C)CC[C@H]13`, the Potency result in assay [1], in assay [2], in assay [3], in assay [4], in [5] and in assay [7] was “inactive” each time. Besides, the Potency entry in assay [8] was “inactive”.
Consider `O=C(C=CC#Cc1cccc(NS(=O)(=O)c2ccccc2)c1)NO`, for which the Potency in assay [1] was 7.69 µM (active); in [2], 1.66 µM (active); in assay [3], 5.44 µM (active); in assay [4] it was 5.26 µM (active); in [5], 5.9 µM (active); in assay [7], 11.8 µM (active). Besides, the Potency in assay [8] was 2.96 µM (active); in assay [9], 2.33 µM (active); in assay [10] it was 1.65 µM (active); in assay [11] it was 0.414 µM (active); in assay [16], 18.5 µM (active); in assay [12], 2.61 µM (active). Moreover, the Potency was 7.37 µM (active) in assay [17]; 5.85 µM (active) in assay [13]; 4.65 µM (active) in assay [19]; 2.61 µM (active) in assay [14]; 2.61 µM (active) in [15]. The Potency result in assay [6] is “inactive”.
